Measured values reported in PubChem BioAssay (EPA / NIEHS).
Records with an inconclusive call do not appear. Activity calls are given as the source filed them. The calls were made as follows, unless noted: active = hit-call score of the fitted dose curve at least 0.9, where 1 is the maximum; inactive = score below 0.9.

Key:
[1] = ATG_TAL_CIS: Attagene CIS-FACTORIAL HepG2 Assay for human TAL Basal Promoter (AID 2282966); conditions: HepG2 Attagene cis-factorial TAL promoter reporter; actives raise or lower the signal;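 also: background control endpoint measuring basal TAL promoter reporter mRNA not a specific factor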
In short: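 Fluorescence of labelled reporter cDNA fragments, resolved by capillary electrophoresis, gave the readout. Human HepG2 liver cells carried transiently transfected cis-element reporter units and were treated for 24 hours; activity was fitted bidirectionally against DMSO.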

[2] = ATG_TGFb_CIS: Attagene CIS-FACTORIAL HepG2 Assay for human Transforming Growth Factor (TGF) (AID 2282967); conditions: HepG2 Attagene CIS TGFb reporter, mRNA transcription; actives raise or lower the signal
In short: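 Transient MRTU transfection of HepG2 (FuGene 6). Dose 24 h. TriZol RNA, oligo(dT) RT, PCR, 6-FAM primer extension, HpaI cut, CE. Bidirectional fit, DMSO = baseline.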

[3] = ATG_VDRE_CIS: Attagene CIS-FACTORIAL HepG2 Assay for human Vitamin D Receptor Element (VDRE) (AID 2282968); conditions: HepG2 VDRE cis-reporter transcription, actives raise or lower the signal
In short: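 RT-PCR/CE readout of reporter mRNA; HepG2, transient transfection, 24 h dosing; DMSO baseline; bidirectional analysis.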

[4] = molecular target: X-box-binding protein 1 (Homo sapiens) (UniProt P17861); assay: ATG_Xbp1_CIS: Attagene CIS-FACTORIAL HepG2 Assay for human X-box Binding Protein 1 (XBP1) (AID 2282972); conditions: HepG2 XBP1 cis-element reporter, Attagene multiplex; actives raise or lower the signal
In short: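 HepG2 cells transiently transfected with multiple cis-element reporter units report endogenous TF activity; 24 h exposure, then reporter mRNA measured by RT-PCR, 6-FAM labelling, HpaI digestion and capillary electrophoresis. Bidirectional fitting versus DMSO.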

[5] = ATG_GAL4_TRANS: Attagene TRANS-FACTORIAL HepG2 Assay for GAL4 (Internal Marker) (AID 2282976; active = hit-call score of the fitted dose curve at least 0.9, where 1 is the maximum); conditions: HepG2 Attagene TRANS GAL4 internal marker reporter
In short: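 First, HepG2 cells were transfected with reporter units under GAL4-UAS control. Next, they were treated with chemical for 24 h. Finally, RNA was reverse-transcribed, PCR-amplified, FAM-labelled and resolved by capillary electrophoresis, with induction scored against DMSO.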

[6] = molecular target: Estrogen-related receptor gamma (Homo sapiens) (UniProt P62508); assay: ATG_ERRg_TRANS: Attagene TRANS-FACTORIAL HepG2 Assay for human Estrogen-Related Receptor gamma (ERRg) (AID 2282977; active = hit-call score of the fitted dose curve at least 0.9, where 1 is the maximum;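 also: hits increase reporter signal over DMSO so potencies reflect activators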); conditions: HepG2 Attagene TRANS reporter, ERRg transactivation
In short: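 HepG2 cells transiently transfected with multiplexed GAL4-UAS reporter units driven by chimeric NR-Gal4 proteins; 24 h exposure. Reporter mRNA quantified by RT-PCR, fluorescent labelling, HpaI digestion and capillary electrophoresis; gain of signal vs DMSO.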

[7] = molecular target: Glucocorticoid receptor (Homo sapiens) (UniProt P04150); assay: ATG_GR_TRANS: Attagene TRANS-FACTORIAL HepG2 Assay for human Glucocorticoid Receptor (GR) (AID 2282978; active = hit-call score of the fitted dose curve at least 0.9, where 1 is the maximum;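 also: activators score as hits since higher reporter transcript over DMSO is fitted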); conditions: HepG2 Attagene TRANS GR reporter, mRNA transcription
In short: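 Transiently transfected HepG2 cells express chimeric NR-GAL4 proteins acting on GAL4-UAS reporter units. Compounds are applied for 24 h. mRNA induction over DMSO is measured by capillary electrophoresis.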

[8] = molecular target: Bile acid receptor (Homo sapiens) (UniProt Q96RI1); assay: ATG_FXR_TRANS: Attagene TRANS-FACTORIAL HepG2 Assay for Farnesoid X Receptor (FXR) (AID 2282979; active = hit-call score of the fitted dose curve at least 0.9, where 1 is the maximum;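 also: hits raise reporter mRNA above DMSO so AC50 marks FXR activation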); conditions: HepG2 Attagene TRANS FXR-GAL4 reporter transcription
In short: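 Transient transfection of HepG2 with multiplexed GAL4-UAS reporter units; exogenous FXR-GAL4 chimera. Dose 24 h → TriZol RNA → oligo(dT) RT → PCR, 6-FAM primer extension, HpaI cut → CE. Gain vs DMSO.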

[9] = molecular target: Oxysterols receptor LXR-alpha (Homo sapiens) (UniProt Q13133); assay: ATG_LXRa_TRANS: Attagene TRANS-FACTORIAL HepG2 Assay for human Liver X Receptor alpha (LXRa) (AID 2282980; active = hit-call score of the fitted dose curve at least 0.9, where 1 is the maximum); conditions: HepG2 Attagene TRANS reporter, LXRa transactivation
In short: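 Transfect HepG2 with GAL4-UAS multiplex reporter constructs (TRANS format, chimeric receptor-GAL4); treat 24 h; extract RNA, reverse-transcribe, PCR-amplify, FAM-label, HpaI-digest; resolve fragments by capillary electrophoresis. Upward response vs DMSO.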

[10] = molecular target: Oxysterols receptor LXR-beta (Homo sapiens) (UniProt P55055); assay: ATG_LXRb_TRANS: Attagene TRANS-FACTORIAL HepG2 Assay for human Liver X Receptor beta (LXRb) (AID 2282981; active = hit-call score of the fitted dose curve at least 0.9, where 1 is the maximum); conditions: HepG2 Attagene TRANS GAL4-LXRb reporter, mRNA
In short: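 In this TRANS format, exogenous chimeric NR-Gal4 protein activity, not endogenous factors, drives reporter expression in transfected human HepG2 cells. Exposure lasted 24 h; reporter mRNA was read by fluorescent capillary electrophoresis.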

[11] = ATG_M_06_TRANS: Attagene TRANS-FACTORIAL HepG2 Assay for M06 Transcription Factor (Internal Marker) (AID 2282983; active = hit-call score of the fitted dose curve at least 0.9, where 1 is the maximum); conditions: HepG2 Attagene TRANS M06 internal marker reporter
In short: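 Transfect HepG2 with MRTUs → dose compounds 24 h → isolate RNA, oligo(dT) RT → PCR with reporter primers → 6-FAM primer extension → HpaI digest → CE fragment analysis. Positive direction vs DMSO.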

[12] = molecular target: Nuclear receptor subfamily 4 group A member 2 (Homo sapiens) (UniProt P43354); assay: ATG_NURR1_TRANS: Attagene TRANS-FACTORIAL HepG2 Assay for human Nuclear Receptor Related Protein 1 (NURR1) (AID 2282985; active = hit-call score of the fitted dose curve at least 0.9, where 1 is the maximum); conditions: HepG2 Attagene TRANS reporter, mRNA readout
In short: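 After 24 h chemical dosing, total RNA from transiently transfected HepG2 cells was reverse-transcribed and reporter cDNA PCR-amplified, FAM-labelled and analysed by capillary electrophoresis. Activity fitted in positive direction, DMSO as negative control.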

[13] = molecular target: Transcriptional activator Myb (Homo sapiens) (UniProt P10242); assay: ATG_Myb_CIS: Attagene CIS-FACTORIAL HepG2 Assay for human Myeloblastosis (Myb) Proto-Oncogene Transcription Factor (AID 2282986); conditions: HepG2 Attagene CIS-FACTORIAL Myb reporter transcription; actives raise or lower the signal
In short: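 Using HepG2 liver cells bearing transiently transfected cis-promoter reporter constructs, the assay measures induction or loss of reporter mRNA after 24 hours of dosing. Detection used fluorescently labeled RT-PCR products separated by capillary electrophoresis.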

[14] = molecular target: Nuclear respiratory factor 1 (Homo sapiens) (UniProt Q16656); assay: ATG_NRF1_CIS: Attagene CIS-FACTORIAL HepG2 Assay for human Nuclear Respiratory Factor 1 (NRF1) Orphan Gene (AID 2282987); conditions: HepG2 NRF1 cis-element reporter, Attagene multiplex; actives raise or lower the signal
In short: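 Reporter mRNA induction or loss in HepG2 cells after 24 h dosing; cis-regulated reporter constructs report endogenous transcription-factor activity. Quantified by RT-PCR/capillary electrophoresis fluorescence, DMSO-referenced.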

[15] = molecular target: Hepatocyte nuclear factor 4-alpha (Homo sapiens) (UniProt P41235); assay: ATG_HNF4a_TRANS: Attagene TRANS-FACTORIAL HepG2 Assay for human Hepatocyte Nuclear Factor 4 alpha (HNF4a) (AID 2282982; active = hit-call score of the fitted dose curve at least 0.9, where 1 is the maximum); conditions: HepG2 HNF4a transactivation reporter, mRNA readout
In short: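 Cells used were human HepG2, transiently carrying GAL4-UAS reporter units read out against exogenous NR-GAL4 chimeras. Reporter transcript levels after 24 h dosing were quantified by fluorescent RT-PCR and capillary electrophoresis.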

[16] = ATG_M_32_TRANS: Attagene TRANS-FACTORIAL HepG2 Assay for M32 Transcription Factor (Internal Marker) (AID 2282984; active = hit-call score of the fitted dose curve at least 0.9, where 1 is the maximum;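 also: transcript level of a background control reporter unit measured by RT-PCR and capillary electrophoresis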); conditions: HepG2 Attagene TRANS M32 internal marker reporter
In short: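 Human hepatoma HepG2, transient MRTU transfection, 24 h treatment. RNA → RT-PCR → fluorescent primer extension → HpaI digest (2 h, 37 C) → CE. Positive-direction fit vs DMSO.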

[17] = ATG_M_19_TRANS: Attagene TRANS-FACTORIAL HepG2 Assay for M19 Transcription Factor (Internal Marker) (AID 2282974; active = hit-call score of the fitted dose curve at least 0.9, where 1 is the maximum); conditions: HepG2 Attagene TRANS-FACTORIAL M19 internal marker reporter
In short: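 Multiplexed TRANS format: HepG2 liver cells bearing transient GAL4-UAS reporter units, chemical treatment 24 h, reporter transcripts quantified by RT-PCR plus capillary electrophoresis. DMSO defines baseline.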

Measured: AC50

Sequence of Glucocorticoid receptor (Homo sapiens) (P04150 whole entry, looked up, the tested form may be a part): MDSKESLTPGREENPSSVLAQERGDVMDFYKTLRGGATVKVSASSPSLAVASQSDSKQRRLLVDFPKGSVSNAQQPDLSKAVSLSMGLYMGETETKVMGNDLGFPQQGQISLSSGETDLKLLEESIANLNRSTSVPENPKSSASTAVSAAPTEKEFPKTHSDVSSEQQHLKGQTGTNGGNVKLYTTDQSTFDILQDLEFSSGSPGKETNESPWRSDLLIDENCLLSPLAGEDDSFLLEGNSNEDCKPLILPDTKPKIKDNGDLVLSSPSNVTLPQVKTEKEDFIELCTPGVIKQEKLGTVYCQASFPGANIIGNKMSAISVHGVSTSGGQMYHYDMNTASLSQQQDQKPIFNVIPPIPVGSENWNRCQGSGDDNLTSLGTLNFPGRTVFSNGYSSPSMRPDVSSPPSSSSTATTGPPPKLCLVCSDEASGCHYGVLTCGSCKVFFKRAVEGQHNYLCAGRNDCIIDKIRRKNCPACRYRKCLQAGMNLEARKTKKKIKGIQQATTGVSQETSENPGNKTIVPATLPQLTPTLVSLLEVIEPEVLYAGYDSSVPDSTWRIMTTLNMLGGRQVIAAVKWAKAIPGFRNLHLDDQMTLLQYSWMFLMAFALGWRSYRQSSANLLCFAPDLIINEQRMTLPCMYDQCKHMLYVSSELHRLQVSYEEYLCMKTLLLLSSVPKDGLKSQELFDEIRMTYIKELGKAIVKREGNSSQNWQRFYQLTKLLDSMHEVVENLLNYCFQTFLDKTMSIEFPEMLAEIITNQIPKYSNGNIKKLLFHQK
Sequence of X-box-binding protein 1 (Homo sapiens) (P17861 whole entry, looked up): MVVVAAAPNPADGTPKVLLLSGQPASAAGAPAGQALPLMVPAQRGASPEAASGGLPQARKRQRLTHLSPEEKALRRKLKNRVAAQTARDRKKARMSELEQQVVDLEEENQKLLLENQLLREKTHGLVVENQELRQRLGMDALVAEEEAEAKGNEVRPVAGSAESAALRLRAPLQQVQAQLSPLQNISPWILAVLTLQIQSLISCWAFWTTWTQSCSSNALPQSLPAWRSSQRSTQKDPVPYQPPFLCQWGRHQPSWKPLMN
Sequence of Oxysterols receptor LXR-beta (Homo sapiens) (P55055 whole entry, looked up, the tested form may be a part): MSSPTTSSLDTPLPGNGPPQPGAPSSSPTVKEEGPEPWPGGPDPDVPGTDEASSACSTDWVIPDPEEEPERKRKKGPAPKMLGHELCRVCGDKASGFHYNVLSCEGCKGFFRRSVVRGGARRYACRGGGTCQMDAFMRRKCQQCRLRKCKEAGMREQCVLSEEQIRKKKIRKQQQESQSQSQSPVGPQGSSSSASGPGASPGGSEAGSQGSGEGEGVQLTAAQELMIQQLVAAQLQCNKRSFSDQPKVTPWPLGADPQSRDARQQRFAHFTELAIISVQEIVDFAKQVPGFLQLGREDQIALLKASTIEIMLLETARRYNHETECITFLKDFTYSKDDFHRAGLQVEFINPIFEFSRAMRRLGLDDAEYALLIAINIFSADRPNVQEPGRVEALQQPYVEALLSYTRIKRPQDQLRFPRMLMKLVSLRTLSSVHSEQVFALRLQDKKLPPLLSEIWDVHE
Sequence of Nuclear receptor subfamily 4 group A member 2 (Homo sapiens) (P43354 whole entry, looked up): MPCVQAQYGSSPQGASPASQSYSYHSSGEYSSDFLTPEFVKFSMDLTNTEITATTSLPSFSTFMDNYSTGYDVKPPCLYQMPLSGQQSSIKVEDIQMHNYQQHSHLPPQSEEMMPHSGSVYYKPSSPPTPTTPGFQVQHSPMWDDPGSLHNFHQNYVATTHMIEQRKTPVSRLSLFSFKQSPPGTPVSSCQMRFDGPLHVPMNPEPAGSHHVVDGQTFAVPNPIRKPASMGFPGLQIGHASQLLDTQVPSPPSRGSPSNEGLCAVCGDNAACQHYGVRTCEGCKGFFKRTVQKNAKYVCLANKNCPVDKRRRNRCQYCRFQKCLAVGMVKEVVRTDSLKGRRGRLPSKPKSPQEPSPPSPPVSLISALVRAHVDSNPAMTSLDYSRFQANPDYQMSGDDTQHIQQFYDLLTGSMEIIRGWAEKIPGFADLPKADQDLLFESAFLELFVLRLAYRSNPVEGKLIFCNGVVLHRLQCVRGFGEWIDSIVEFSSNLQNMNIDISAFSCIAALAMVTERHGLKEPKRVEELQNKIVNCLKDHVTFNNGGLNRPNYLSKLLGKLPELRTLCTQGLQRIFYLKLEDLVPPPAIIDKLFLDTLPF
Sequence of Transcriptional activator Myb (Homo sapiens) (P10242 whole entry, looked up): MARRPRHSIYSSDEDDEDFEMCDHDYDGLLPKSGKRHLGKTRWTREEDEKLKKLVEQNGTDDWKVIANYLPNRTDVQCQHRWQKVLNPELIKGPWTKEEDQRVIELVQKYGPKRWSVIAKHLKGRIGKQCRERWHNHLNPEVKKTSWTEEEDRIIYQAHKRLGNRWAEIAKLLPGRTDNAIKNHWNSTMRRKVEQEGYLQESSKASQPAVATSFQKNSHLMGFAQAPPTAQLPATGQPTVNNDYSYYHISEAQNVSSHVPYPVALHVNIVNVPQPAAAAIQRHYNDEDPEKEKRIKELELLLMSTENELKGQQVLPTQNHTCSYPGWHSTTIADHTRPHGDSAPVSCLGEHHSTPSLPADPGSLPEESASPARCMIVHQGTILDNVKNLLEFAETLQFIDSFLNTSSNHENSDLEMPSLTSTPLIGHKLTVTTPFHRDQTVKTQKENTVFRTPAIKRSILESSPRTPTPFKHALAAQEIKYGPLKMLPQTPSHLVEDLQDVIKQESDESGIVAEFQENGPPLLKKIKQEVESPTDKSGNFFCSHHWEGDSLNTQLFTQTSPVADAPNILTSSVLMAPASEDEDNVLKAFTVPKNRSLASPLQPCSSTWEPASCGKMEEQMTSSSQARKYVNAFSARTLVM
Sequence of Oxysterols receptor LXR-alpha (Homo sapiens) (Q13133 whole entry, looked up, the tested form may be a part): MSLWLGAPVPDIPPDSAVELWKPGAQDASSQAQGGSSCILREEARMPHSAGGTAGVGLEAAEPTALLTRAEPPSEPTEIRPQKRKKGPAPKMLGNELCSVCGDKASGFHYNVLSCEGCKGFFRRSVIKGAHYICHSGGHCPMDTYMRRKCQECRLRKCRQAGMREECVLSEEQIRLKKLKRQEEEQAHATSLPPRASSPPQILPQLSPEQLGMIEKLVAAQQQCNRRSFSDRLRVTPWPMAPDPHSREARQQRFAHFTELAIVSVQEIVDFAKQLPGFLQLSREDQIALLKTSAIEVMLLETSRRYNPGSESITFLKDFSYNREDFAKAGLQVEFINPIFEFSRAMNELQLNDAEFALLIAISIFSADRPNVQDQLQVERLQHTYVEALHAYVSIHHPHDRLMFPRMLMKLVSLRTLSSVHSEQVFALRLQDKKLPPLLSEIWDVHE
Sequence of Hepatocyte nuclear factor 4-alpha (Homo sapiens) (P41235 whole entry, looked up, the tested form may be a part): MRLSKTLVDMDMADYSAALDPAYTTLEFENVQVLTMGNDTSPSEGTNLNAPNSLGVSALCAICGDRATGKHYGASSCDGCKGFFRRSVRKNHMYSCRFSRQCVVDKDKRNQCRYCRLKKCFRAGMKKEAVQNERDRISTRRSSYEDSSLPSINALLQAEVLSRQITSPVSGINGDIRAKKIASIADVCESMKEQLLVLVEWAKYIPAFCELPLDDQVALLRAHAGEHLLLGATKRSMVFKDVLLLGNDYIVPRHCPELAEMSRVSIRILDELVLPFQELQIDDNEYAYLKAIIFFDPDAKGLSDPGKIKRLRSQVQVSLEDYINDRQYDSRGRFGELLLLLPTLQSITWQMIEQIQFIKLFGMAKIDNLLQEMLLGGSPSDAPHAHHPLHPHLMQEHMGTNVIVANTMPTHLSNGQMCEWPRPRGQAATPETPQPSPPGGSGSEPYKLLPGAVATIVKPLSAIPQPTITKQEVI
Sequence of Nuclear respiratory factor 1 (Homo sapiens) (Q16656 whole entry, looked up): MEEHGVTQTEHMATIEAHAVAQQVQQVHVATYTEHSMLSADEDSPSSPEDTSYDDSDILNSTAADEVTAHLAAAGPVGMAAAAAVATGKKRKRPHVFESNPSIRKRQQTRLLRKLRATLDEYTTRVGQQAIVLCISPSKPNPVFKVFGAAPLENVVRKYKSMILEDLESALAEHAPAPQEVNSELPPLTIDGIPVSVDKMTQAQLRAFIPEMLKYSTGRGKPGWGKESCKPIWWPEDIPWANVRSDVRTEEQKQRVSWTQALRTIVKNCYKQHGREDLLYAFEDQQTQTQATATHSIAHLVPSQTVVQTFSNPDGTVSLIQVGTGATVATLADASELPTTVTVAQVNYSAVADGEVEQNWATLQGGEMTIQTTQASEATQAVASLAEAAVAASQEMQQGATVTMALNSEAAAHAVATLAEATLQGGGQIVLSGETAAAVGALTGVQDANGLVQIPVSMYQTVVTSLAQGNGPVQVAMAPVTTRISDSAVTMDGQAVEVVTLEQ
Sequence of Bile acid receptor (Homo sapiens) (Q96RI1 whole entry, looked up, the tested form may be a part): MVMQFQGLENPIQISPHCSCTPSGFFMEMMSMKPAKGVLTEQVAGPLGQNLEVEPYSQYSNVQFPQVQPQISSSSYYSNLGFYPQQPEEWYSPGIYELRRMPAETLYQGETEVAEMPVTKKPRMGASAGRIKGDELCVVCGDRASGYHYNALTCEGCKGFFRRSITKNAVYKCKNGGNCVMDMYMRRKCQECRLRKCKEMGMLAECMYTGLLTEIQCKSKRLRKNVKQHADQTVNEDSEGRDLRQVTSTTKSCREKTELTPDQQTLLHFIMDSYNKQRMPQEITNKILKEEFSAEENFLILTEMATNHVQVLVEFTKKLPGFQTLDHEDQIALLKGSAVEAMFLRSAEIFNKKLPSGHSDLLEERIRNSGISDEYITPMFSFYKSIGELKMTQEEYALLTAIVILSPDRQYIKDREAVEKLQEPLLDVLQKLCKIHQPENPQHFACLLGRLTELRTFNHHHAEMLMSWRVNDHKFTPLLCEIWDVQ

COc1cc(C(C)(C)C)c(O)c(C(C)(C)C)c1
not listed: [15] | [16] | [17]
inactive: all other assays above

c1ccc2[nH]ccc2c1
not listed: [6] | [8] | [12] | [15] | [16] | [17]
inactive: all other assays above

CCCCCCCCCCCCCCCC(=O)OC[C@H](O)[C@H]1OC(=O)C(O)=C1O
active: [1] 100 µM | [2] 3.14 µM | [3] 37.1 µM
not listed: [7] | [8] | [9] | [17]
inactive: all other assays above

C=CCOc1nc(OCC=C)nc(OCC=C)n1
not listed: [5] | [6] | [8] | [12] | [15]
inactive: all other assays above

Nc1nc2ccc([N+](=O)[O-])cc2s1
not listed: [5] | [6] | [7] | [8] | [9] | [10] | [12]
inactive: all other assays above

CC(=O)[O][Al][O]C(C)=O
not listed: [6] | [7] | [8] | [10] | [15] | [16] | [17]
inactive: all other assays above

O=S(=O)(O)NC1CCCCC1
inactive: [1] | [2] | [3] | [4] | [17] | [15] | [13] | [14]

O=C(Cl)c1cccc(C(=O)Cl)c1
not listed: [6] | [7] | [8] | [9] | [10] | [17]
inactive: all other assays above

CCCC1CCC(=O)O1 (configuration not stated)
inactive: [1] | [2] | [3] | [4] | [5] | [9] | [11] | [12] | [13]

[Ca+2]
not listed: [6] | [8] | [16] | [17]
inactive: all other assays above

O=C(O)Cc1cccc2ccccc12
not listed: [5] | [6] | [7] | [8] | [9] | [10]
inactive: all other assays above

O=c1[nH]nnc2ccccc12
not listed: [5] | [6] | [7] | [9] | [10] | [11] | [16]
inactive: all other assays above
